Sampled rows, rich in hits. Any-hit rate of the full collection: about 9.6%.
HCT116 PTEN-null – growth suppressors of cells with PTEN tumor suppressor deletion; HCT116 PTEN-null viability, CellTiter-Glo, 60 h; active compounds read low; viability, % at 10 µM; 140,000 tested, 1.2% active; AID 827;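 active = viability at or below a set limit, 4 SD under the median of all tested compounds, cut at about 3.7% in these data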;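 note: PTEN knockout HCT116 line with beta catenin targeted HCT116 as companion control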
Insulin prom up – MIN6 insulin promoter up-regulation | AID 1625 | MIN6 insulin promoter-GFP reporter, high-content imaging; active compounds read high | z-score at 5 µM | 190,000 tested, 0.3% active;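 active = z-score above 3 at 5 µM with at least 500 cells counted in the well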
INS promoter inh – TRM-6 insulin promoter activity inhibition | TRM-6 cells (human fetal islet line), insulin promoter-eGFP reporter, imaging; reporter expression induced with tamoxifen | inhibition, % at 2 µM | 130,000 tested, 0.9% active | AID 1273;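 active = inhibition above the mean plus 3 SD, with well images judged a real hit on visual review, cut at about 60% in these data, passing the limit was not always enough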
Autophagy mod – autophagy modulation, high-content screen; MEF GFP-LC3 puncta imaging; test concentration mostly 10 µM; calls only at 10 µM (by protocol); 190,000 tested, 0.98% active;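 active = percentage of spot-positive cells more than 3 SD above its plate mean, without a fluorescence outlier flag or 80% toxicity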;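 note: spot-positive cell cutoff set from DMSO-treated cells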
L major viab – Leishmania major promastigote growth inhibition; 200,000 tested, 9% active; Leishmania major promastigotes, resazurin fluorescence viability; inhibition, % at 10 µM; AID 1063; in the data active = inhibition above about 50%;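 note: promastigotes grown with compound for 44 hours at 28 °C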
bCat KO growth – beta-catenin-lacking colon tumor cell growth suppression; viability, % at 10 µM; AID 818; 140,000 tested, 1.5% active; HCT116 beta-catenin knockout viability, CellTiter-Glo, 60 h; active compounds read low;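 active = viability at or under a set limit, the compound median less 4 SD, cut at about 6% in these data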;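 note: 0% = Hyamine 1622 control at 20 µM and 100% = untreated cell control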
Active calls of the source: *; i = inactive; u = inconclusive; x = no result shown; + = active, no number.

SMILES | HCT116 PTEN-null | Insulin prom up | INS promoter inh | Autophagy mod | L major viab | bCat KO growth
COc1cc2c(cc1N/C=C(\C#N)c1nc(-c3ccccc3)cs1)oc1ccccc12 | x | x | -135 | + | -5 | x
COCCNCCCOc1ccc(C)cc1Br | x | 0.46 | x | i | 28 | x
OC(C#CCN1CCOCC1)c1cccs1 (centres undefined) | 85 | 1.2 | x | i | -4 | 86
CCOC(=O)c1ccc(NC(=O)/C=C/c2cccs2)cc1 | x | 0.18 | x | + | 14 | x
Cc1[nH]n2c(=O)c3c(nc2c1-c1ccc(F)cc1)CCCC3 | x | 0.34 | x | i | 100* | x
CCN(CC)CCN(C(=O)c1ccc2c(c1)CCCC2)c1nc2ccc(F)cc2s1 | x | -1.1 | u | i | 35 | x
Cc1ccccc1-n1cnc2c(sc3nc(N4CCOCC4)c4c(c32)CCCC4)c1=O | x | -0.4 | x | x | x | x
Oc1ccc(CN2CCN(c3ccccc3)CC2)c2cccnc12 | 2.8* | u | 61 | i | 100* | 3.0*
CCC(=O)NC(c1ccccc1)c1c(OC(C)=O)ccc2ccccc12 (centres undefined) | x | 0.03 | x | i | 1 | x
Nc1c(C(=O)c2ccccc2O)cnn1-c1ccc(S(=O)(=O)N2CCOCC2)cc1[N+](=O)[O-] | x | 0.42 | x | i | -4 | x
O=C(COC(=O)CNC(=O)c1cccc([N+](=O)[O-])c1)Nc1nc2ccccc2s1 | 104 | -0.01 | 37 | i | -8 | 108
O=C(COc1ccccc1)N1CCN=C1c1ccccc1 | 99 | 3.1* | -43 | i | -7 | 90
CCCN1CCN(C(=O)c2cn(CC(C)C)c(=O)c3cc(OC)c(OC)cc23)CC1 | 95 | x | -3 | i | 5 | 99
NCCCCCc1nnc(SCC(=O)Nc2cccc(Cl)c2)o1 | 89 | -0.6 | x | i | 36 | 82
COc1ccc(C(c2nnnn2CCc2ccccc2)N2CCN(C3CCCC3)CC2)cc1OC (centres undefined) | 85 | 0.44 | x | i | 100* | 89
Nc1c(C(=O)Nc2nc3ccccc3s2)sc2nc(-c3cccs3)ccc12 | 0.1* | x | -196 | + | 1 | -0.1*
CCOC(=O)C(C)(C)Sc1nc2c(cnn2-c2ccc(C)cc2)c(=O)[nH]1 | 102 | x | 100* | i | 8 | 97
CC(C)COC(=O)N(C)c1ccc(C(O)(C(F)(F)F)C(F)(F)F)cc1 | 75 | -0.09 | 11 | i | 100* | 62
Cc1cc(C(=O)N/N=C2\CC(=O)CC(C)(C)C2)c(C)n1-c1ccccc1 | 61 | -0.35 | -13 | i | -5 | 69
S=C(NCCCN1CCOCC1)Nc1ccc(Cl)cc1 | 91 | -0.66 | 15 | i | 99* | 80
CC(=O)NC1=C(N(C)C2CCS(=O)(=O)C2)C(=O)c2ccccc2C1=O (centres undefined) | 3.4* | 0.15 | -3 | i | 19 | 3.5*
COc1cc2c(cc1NC(=O)c1cccc(S(=O)(=O)N(C)C)c1)oc1ccccc12 | 73 | 0.46 | -87 | i | 17 | 76
O=C(Cn1ncc2c(=O)oc3ccccc3c21)N1CCCc2ccccc21 | 95 | -0.55 | x | i | 8 | 93
CN(C)C(=O)c1cn(-c2ccccc2)nc1-c1cc2ccccc2oc1=O | x | -0.29 | -33 | i | -2 | x
COc1cc2[nH]c(=O)n3nc(-c4ccccc4)nc3c2cc1OC | 46 | 0.46 | 30 | i | 50* | 62
SMILES | HCT116 PTEN-null | Insulin prom up | INS promoter inh | Autophagy mod | L major viab | bCat KO growth
NNC(=O)c1sccc1OCc1ccc(F)cc1 | x | 0 | -25 | i | -2 | x
Cc1ccc(NC(=O)COC(=O)Cn2cnc3ccccc32)c([N+](=O)[O-])c1 | x | -0.28 | x | i | 7 | x
Cc1cc2oc(=O)cc(CN3CCc4ccccc43)c2cc1Cl | 71 | 0.42 | -50 | i | 3 | 76
O=C(NCc1ccc2c(c1)OCO2)c1ccc(COc2cc(Cl)ccc2Cl)o1 | 104 | 0.02 | x | i | 10 | 96
COc1cccc(CNC(=O)CSc2ccc(-c3ccco3)nn2)c1 | x | -0.53 | 25 | i | 19 | x
COc1ccc(CCN2C(=O)c3[nH]nc(-c4ccccc4O)c3C2c2cccc(Cl)c2)cc1 (centres undefined) | 10 | -0.29 | -20 | i | 100* | 11
CCC(C)NC(=O)C1CCN(S(=O)(=O)c2ccc(Br)s2)CC1 (centres undefined) | 93 | 0.75 | 28 | i | -4 | 85

Bioassay records as filed in PubChem BioAssay.
